Assay outcomes from PubChem.
ssDAF12 agonist – activates DAF-12 receptor from parasite S. stercoralis; HEK293 ssDAF-12/GRIP1 lit1-tk-luc reporter, luminescence; % of 3 µM dafachronic acid response; activation, % at 6.8 µM; hit rate 1% among 370,000; AID 652126;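 active means activation above the mean over all tested compounds plus 3 SD, cut at about 0.9% in these data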;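 further: 0% = DMSO-only wells and 100% = 3 µM delta7-dafachronic acid wells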
hcDAF-12 act – activates DAF-12 receptor from parasite H. contortus; HEK293 hcDAF-12 lit1-tk-luc reporter, luminescence; 0% DMSO, 100% Δ7-dafachronic acid; activation, % at 6.8 µM; hit rate 1.4% among 370,000; AID 652067;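 active means activation above the mean of all tested compounds plus 3 SD, cut at about 5.5% in these data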;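 further: 100% = response to 3 µM Δ7-dafachronic acid high control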
DAX1 inh-1 – blocks DAX1 repression of SF-1 activated StAR promoter; HEK293T StAR-luciferase reporter, SF-1/DAX-1 repression relief; inhibition, % at 6.8 µM; hit rate 1.1% among 370,000; AID 652010;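 active means inhibition above the mean over all tested compounds plus 3 SD, cut at about 3.6% in these data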;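 further: 0% = DAX-1 cells with DMSO and 100% = cells lacking DAX-1 with DMSO; higher inhibition means more luminescence from relief of DAX-1 repression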
SMARCA2 act – increases SMARCA2 function in MMTV reporter cells. MG213 cells, MMTV-luciferase reporter, dexamethasone, overnight. activation, % at 9.1 µM. hit rate 1% among 370,000; in the data active means activation above about 7.8%;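 further: 0% = vehicle wells and 100% = reference activator wells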
hgDAF-12 ag – agonists of H. glycines DAF-12 nuclear receptor. HEK293 GAL4-hgDAF12 UAS-luciferase reporter, agonist luminescence; normalized to butyrate control. activation, % at 6.8 µM. hit rate 1.8% among 370,000;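 active means activation above a cutoff set at the mean of all screened compounds plus 3 SD, cut at about 10% in these data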;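 further: 0% = DMSO wells and 100% = sodium butyrate wells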
DAX1 inh-2 – inhibits human nuclear receptor DAX1 | inhibition, % at 6.75 µM | HEK293 Gal4-DAX1 luciferase reporter, luminescence | P51843 | hit rate 0.99% among 340,000;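 active means inhibition above the mean over all tested compounds plus 3 SD, cut at about 4.2% in these data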;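 further: 0% = DAX1-transfected cells with DMSO and 100% = empty-vector control cells with DMSO; inhibition shows as a rise in luminescence from relieved DAX1 repression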
hgDAF12 conf – hgDAF-12 agonism, confirmation assay. shares compounds with hgDAF-12 ag. HEK293 GAL4-hgDAF12 luciferase reporter, agonist mode; percent of butyrate response. activation, % at 6.8 µM. hit rate 80% among 3,300. AID 743050;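 active means mean activation over triplicate wells above the hit cutoff derived from the earlier primary screen, cut at about 11% in these data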;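 further: 0% = DMSO low control and 100% = 2 mM sodium butyrate high control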
LXRb DAF12 ctr – activates human LXR-beta, counter-screen for DAF-12 agonists; 3,300 tested, under 10 active; shares compounds with hgDAF-12 ag; HEK293 Gal4-LXR luciferase reporter, 24 h; AID 743051; activation, % at 6.8 µM;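 active means mean activation of the triplicate above a set limit carried over from the primary screen, none filed active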
Target sequence (P55055 whole entry, looked up, the tested form may be a part): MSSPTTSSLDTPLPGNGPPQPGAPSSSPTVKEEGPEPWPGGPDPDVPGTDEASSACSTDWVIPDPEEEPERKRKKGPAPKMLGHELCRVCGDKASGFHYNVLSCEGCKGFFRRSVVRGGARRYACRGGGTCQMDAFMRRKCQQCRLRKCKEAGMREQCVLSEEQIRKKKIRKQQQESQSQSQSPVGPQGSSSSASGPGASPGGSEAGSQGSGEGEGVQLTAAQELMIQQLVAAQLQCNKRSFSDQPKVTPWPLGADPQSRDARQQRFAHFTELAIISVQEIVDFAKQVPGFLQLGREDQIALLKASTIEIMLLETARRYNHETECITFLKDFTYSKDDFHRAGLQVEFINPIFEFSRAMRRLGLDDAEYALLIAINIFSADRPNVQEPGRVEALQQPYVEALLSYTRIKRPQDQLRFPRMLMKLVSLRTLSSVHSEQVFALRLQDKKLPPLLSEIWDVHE
An asterisk follows results filed as active; nt = not tested or not shown. Shown are actives, neighbours in structure and some others; about 4.8% of the full set was active somewhere.

SMILES	ssDAF12 agonist	hcDAF-12 act	DAX1 inh-1	SMARCA2 act	hgDAF-12 ag	DAX1 inh-2	hgDAF12 conf	LXRb DAF12 ctr
COc1ccc(NC(=S)N/C(=N/CS(=O)(=O)c2ccccc2)c2ccccc2)cc1	-1	2	2	2	14*	3	7	0
NC(N)=N/N=C(\N=Nc1ccccc1)c1ccc(Cl)cc1	-1	1	2	0	8	0	nt	nt
COc1ccc(-c2ccc(C(=O)Nc3ccc(Cl)cc3)c3occc23)c(C)c1	-1	0	2	4	18*	nt	8	0
CO/N=C/C(NC(=O)c1ccc(C(F)(F)F)cc1)C(=O)OC (stereo not given)	-1	-2	1	-2	-2	-1	nt	nt
CCCn1c(N)c(C(=O)COC(=O)CCNS(=O)(=O)c2ccccc2F)c(=O)[nH]c1=O	-1	0	1	-2	-1	-1	nt	nt
O=C(Nc1ccc(/C=C/c2nc3ccccc3o2)cc1)c1c(F)cccc1F	0	3	0	4	16*	0	19*	1
COC(=O)c1[nH]c2c(c1C)C(=O)CC(c1cccc(OC)c1)C2 (stereo not given)	0	0	-1	-1	3	-1	nt	nt
COc1ccc(C(=O)CSc2cc(C)[nH]c(=O)n2)cc1	1	5	3.7*	8	14*	1	11*	0
CCc1ccc(-c2csc(NC(=O)Oc3ccccc3)n2)cc1	0	1	3	6	15*	1	6	0
COc1ccc(CNC(=O)[C@@H](NC(=O)C2CCN(C(=O)[C@@H](N)Cc3ccccc3)CC2)C(C)C)cc1	-1	1	-1	0	-5	0	nt	nt
COCc1cn(-c2nc3ccccc3s2)nn1	0	3	3	5	8	nt	nt	nt
O=C(COC(=O)CCc1ccccc1)NNC(=O)c1ccccc1	-1	1	0	4	1	-1	nt	nt
Cc1ccc(C(=O)CSc2ccccn2)cc1	0	5	3	5	15*	3	14*	1
CCc1nc2cc3sc(CC)nc3cc2s1	0	2	2	4	16*	0	13*	1
Cc1cccc(-c2nsc(SCC(=O)NCC3CCCO3)n2)c1 (stereo not given)	-2	0	1	1	18*	-1	2	0
NC(=O)c1ccc(Cn2c(C(=O)c3cc(Cl)c(N)c(Cl)c3)c3ccccc3[n+]2[O-])cc1	0	3	-1	1	0	2	nt	nt
CCN(CC(=O)Nc1c(F)cccc1F)C(=O)c1ccc2c(=O)n3c(nc2c1)CCC3	-1	0	0	1	16*	1	2	0
CC(c1ccon1)N(C)Cc1cn(C)nc1-c1cccc(Cl)c1 (stereo not given)	-1	2	0	2	3	-1	nt	nt
O=C(NCCc1ccccc1)C1C(=O)Nc2ccccc2C(=O)N1C1CCCCC1 (stereo not given)	-1	0	1	-3	-5	nt	nt	nt
CCOC(=O)[C@]12CCCCC/C=C\1N(Cc1ccc(OC)cc1)C(=O)[C@H]2CC(=O)N1CCN(C(=O)C2CC2)CC1	-1	-3	0	0	-1	nt	nt	nt
Cc1ccc2nc(-c3ccc(NC(=O)CSc4nnc(-c5cc(-c6ccc(F)cc6)n[nH]5)n4N)cc3)sc2c1	1	2	3	4	16*	nt	15*	1
O=C(COC(=O)/C=C/c1ccc(F)cc1)NC1CCS(=O)(=O)C1 (stereo not given)	0	1	1	-1	0	2	nt	nt
CC1=CC2(C(Cc3ccccc3)N(CC3CC3)C(=NC(=O)c3ccccc3)N2C(=O)OCc2ccccc2)n2c(=O)n(-c3ccccc3)c(=O)n2C1 (stereo not given)	-2	1	-1	-2	1	nt	nt	nt
CCn1c(=O)c(C(=O)NNS(=O)(=O)c2ccc(C)cc2)c(O)c2ccccc21	0	3	0	-1	-1	0	nt	nt
CN(C(=O)/C=C/c1ccccc1)C1CCCCC1	-1	5	1	3	14*	nt	17*	1
SMILES	ssDAF12 agonist	hcDAF-12 act	DAX1 inh-1	SMARCA2 act	hgDAF-12 ag	DAX1 inh-2	hgDAF12 conf	LXRb DAF12 ctr
COc1ccc(/C=N/NC(=O)c2sccc2C)c2ccccc12	0	3	1	7	15*	6.2*	5	0
C=CCc1cccc(C=NNC(=O)c2ccco2)c1O	-1	-2	-4	-5	0	nt	nt	nt
O=C(CCc1ccccc1)c1ccc2c(c1)OCCCO2	0	2	2	6	9	3	nt	nt
CCCCN(C(=O)COC(=O)c1sccc1C)c1c(N)n(CCC)c(=O)[nH]c1=O	-1	-1	-2	-3	-1	2	nt	nt
COc1ccc(-c2cc(=O)c3c(O)cc(O)cc3o2)cc1	-1	0	4.1*	7.9*	13*	1	15*	1
CCCCCCN1C[C@@H](O)[C@H](n2cc(C3CC3)nn2)C[C@@H]1c1ccccc1	-1	-3	-1	2	1	1	nt	nt
CC(=O)c1ccc(N/C=C\C(=O)c2ccc(C)cc2)cc1	2.0*	3	2	5	18*	2	20*	1
Cc1ccc2c(CN3CC(C)CC(C)C3)cc(=O)oc2c1 (stereo not given)	-1	0	0	-3	-2	0	nt	nt
CN(C)c1ccc(/C=N/N=C/c2ccccc2O)cc1	1.9*	4	3	6	16*	4	6	1
COc1ccc(-c2noc(CN(C)C(=O)c3ccc4c(c3)OCO4)n2)cc1	-1	1	-1	-1	-2	2	nt	nt
O=C(NC(=S)Nc1cccc2[nH]ncc12)c1ccccc1	-1	1	2	0	22*	0	16*	0
Cc1ccccc1C(=O)NCC(=O)c1ccccc1	0	5	2	-1	13*	nt	11*	0
COc1ccc(Br)c(Cn2c(C)c(C(=O)NCc3ccc4c(c3)OCCO4)sc2=O)c1	-1	0	1	-1	-1	nt	nt	nt
O=C(N/N=C/c1cccc(OC(=O)c2ccco2)c1)c1ccc(F)cc1	0	3	3	2	17*	1	13*	0
CN1CC(=O)N2[C@H](c3ccc4c(c3)OCO4)c3[nH]c4ccccc4c3C[C@@H]2C1=O	-1	-1	-1	-1	49*	0	1	0
CCOC(=O)C(C)On1c(-c2ccc(Cl)cc2)nc2ccc([N+](=O)[O-])cc21 (stereo not given)	0	2	2	2	14*	2	20*	1
O=C(C(=O)N1CCN(C(=O)Cc2ccccc2)CC1)c1cccc(C(F)(F)F)c1	-1	-1	0	-2	-1	nt	nt	nt
O=C(COC(=O)c1cc(-c2cccs2)nc2ccccc12)NC1CCS(=O)(=O)C1 (stereo not given)	-1	-2	0	-2	2	1	nt	nt
CCOc1ccc(C2C(C(=O)O)CCC(=O)N2C2CCCCC2)cc1 (stereo not given)	-1	-1	0	1	-4	1	nt	nt
